Assay outcomes from PubChem.
This is one part of a sample in which hits are shown more often than they occur.
Ba CapD inh: inhibitors of Bacillus anthracis CapD enzyme | actives 0.23% (n = 140,000) | purified CapD enzyme, fluorescence intensity read-out; active compounds read low | z-score (concentration not given with the values); in the data active means z-score mostly below about -2.9, no sharp cut-off; inactive means mostly above about -1.9
Starred values were filed as active, the others as inactive; ! = not active in a repeat.

SMILES	Ba CapD inh
CC1(C)OC(=O)C(=Cc2cccs2)C(=O)O1	-0.63
Cc1cc(C=C2C(=O)CCCC2=O)c(C)n1-c1ccccc1	-0.495
CCN1/C(=C2/SC(=S)N(Cc3ccccc3)C2=O)Sc2ccc(Cl)cc21	-0.185
COc1ccc(S(=O)(=O)N2CCC(N(C3CC3)S(=O)(=O)c3ccccc3)CC2)cc1	-0.395
CCc1ccc(NC(=O)C2COc3ccccc3O2)cc1 (stereo unspecified)	-0.195
CN(C)/C=C/C=C1\CC/C(=C\C=C\N(C)C)C1=O	-7.29*
CC(=O)N1c2nonc2N(C(C)=O)c2nonc21	-10.7*
CC(C)(C)C1(C)OC(=O)C(=Cc2ccccc2Cl)C(=O)O1 (stereo unspecified)	-0.365
CC(N)CCCC(C)(C)O (stereo unspecified)	-4.07*!
NC(=S)N/N=C/c1ccco1	-3.09
COc1cc(/C=C2\SC(=S)N(NC(=O)c3ccc(Br)cc3)C2=O)cc(OC)c1OC	0.76
CCc1ccccc1N(C)S(=O)(=O)c1c(C)noc1/C=C/N1CCOCC1	-3.4
O=C(c1ccc(Cl)cc1)c1oc2ccccc2c1CBr	-1.4
COc1ccc(N2C(=O)C(O)=CC2(OC)c2ccccc2)cc1 (stereo unspecified)	-4.47*
O=C(O)CC/C(=N\Nc1ccc([N+](=O)[O-])cc1)c1ccccc1	-3.59*
Oc1c(C(c2ccccn2)N2CCCCC2)ccc2cccnc12 (stereo unspecified)	-3.81
O=C1NC(=O)C(=Cc2ccc(OCc3ccc(C(=O)O)cc3)c(Br)c2)C(=O)N1	-0.22
CCCNC(=O)Cn1nc(C)c2sc3ccccc3c2c1=O	-5.81*
Cc1ccc(C(=O)/C=C/N(C)C)cn1	-2.84
CC(C(=O)O)N1C(=O)/C(=C\c2ccco2)SC1=S (stereo unspecified)	-4.89*
COc1ccc(OC)c(NC(=O)c2cc3ccc(OC)cc3oc2=Nc2ccc(C(=O)O)cc2)c1	0.07
Cc1noc(/C=C/N(C)C)c1S(=O)(=O)N1CCCC(C(=O)NC2CCCCC2)C1 (stereo unspecified)	1.73
Cc1ccc(S(=O)(=O)NC(=O)Nc2ccc3[nH]c(C(C)(C)C)cc3c2)cc1	0.46
CC(C)(C)OC(=O)/N=C(\N)N(CCCC(NC(=O)OC(C)(C)C)C(=O)N1CCCN(C(=O)OC(C)(C)C)CC1)C(=O)OC(C)(C)C (stereo unspecified)	-0.07
COC(=O)c1nnn(-c2nonc2N)c1CSc1nc2ccc([N+](=O)[O-])cc2[nH]1	-0.07
SMILES	Ba CapD inh
Oc1c(C(c2ccccc2Cl)N2CCCCC2)ccc2cccnc12 (stereo unspecified)	61
CC(C)C(=O)NC(C)C(c1cccs1)N1CCOCC1 (stereo unspecified)	-0.39
O=C(NCC(=O)N1CCN(c2ccccc2)CC1)c1ccccc1Cl	0.26
COc1cc(/C=C2\SC(=S)N(C(C(=O)O)C(C)C)C2=O)cc(OC)c1O (stereo unspecified)	-0.36
N#Cc1ccc(SCCO)c([N+](=O)[O-])c1	0
Cc1c(C(=O)NCc2ccccc2Br)oc2ccccc12	0.525
O=C1S/C(=C\c2ccc(F)cc2)C(=O)N1c1ccccc1	0.3
CCc1nc(CN2CCN(c3ccc(F)cc3)CC2)c(C)[nH]1	-1.83*
COc1ccc(N2C(=O)/C(=C/c3cc(Cl)c(OCC(=O)O)c(OC)c3)NC2=S)cc1	-2.05
O=C(O)CN1C(=O)COc2ccccc21	0.07
Cc1cc(C)n(-c2ccc(S(N)(=O)=O)cc2)n1	0.555
CSC1=C(C#N)C(=C(C#N)C#N)NC(C)=N1	-4.51*
O=C1NC(=S)S/C1=C\c1c(NCCO)nc2ccccn2c1=O	-0.06
C/C(=C\C(=O)c1ccc(C)o1)Nc1ccc(Nc2ccccc2)cc1	-2
CC1(C)Cc2c(c(=S)nc(-c3ccccc3)n2CCO)CO1	-5.06*
C=C1C(C(=O)NCc2ccco2)C1C(=O)NCc1ccco1 (stereo unspecified)	-10.2*
Cc1ccc(N2C(=O)C(O)=CC2(O)c2ccccc2)cc1 (stereo unspecified)	-1.12
CC(=O)Oc1ccc(-n2c(C)cc(/C=C3\C(=O)NC(=S)N(c4ccc(C)cc4)C3=O)c2C)cc1	-0.56
COc1cc(/C=C2/C(=N)N3C(=NC2=O)SN=C3S(=O)(=O)C(C)C)cc(Cl)c1OC(=O)c1ccco1	-1.3
O=C1NC(=S)S/C1=C\c1c(F)cccc1Cl	-4.05*
CC(=O)N1C(=O)/C(=C\C(=O)c2ccc(C)cc2)c2ccccc21	-0.995
CC(=O)N1CCC2(CC1)CC(=O)c1cc(O)ccc1O2	-0.07
O=C(CCN1C(=O)/C(=C/c2ccc(Cl)cc2)SC1=S)Nc1cc([N+](=O)[O-])ccc1O	-0.125
COc1cccc(/C=C2/CC(C(C)(C)C)C/C(=C\c3cccc(OC)c3OC)C2=O)c1OC (stereo unspecified)	-9.16*
COC(=O)c1ccc(Cl)c(N)c1	20.6
SMILES	Ba CapD inh
O=C(O)CN1C(=O)/C(=C\c2ccc(-c3ccc([N+](=O)[O-])cc3Cl)o2)SC1=S	-0.115
CCOC(=O)c1sc(NC(=O)c2cccc(OC)c2)nc1-c1ccccc1	0.625
CN(C)C(=O)c1cn(-c2ccccc2)c(=O)c2ccccc12	4.71
Cc1ccc2c(c1)C1(NN=C(c3ccccc3O)S1)C(=O)N2 (stereo unspecified)	-1.6
Cc1ccc(C(=O)O)cc1-n1c(C)ccc1C	-2.02
Cc1cc(/C=C2\C(=O)NC(=S)N(c3cccc(Cl)c3)C2=O)c(C)n1-c1cc(C(=O)O)cc(C(=O)O)c1	-5.89*
COC(CNC(=O)c1ccc(/C=C2\Sc3ccccc3N(Cc3ccc(F)cc3)C2=O)cc1)OC	-8.54*
COc1ccc(-c2cc(C(F)(F)F)n3ncc(C(=O)Nc4cc(Cl)ccc4O)c3n2)cc1OC	0.485
Cc1cc(/C=C2\C(=O)NC(=O)N(c3ccc(Br)cc3)C2=O)c(C)n1-c1cc(C(=O)O)cc(C(=O)O)c1	-0.935
CCn1c(=NC(=O)c2ccc(S(=O)(=O)N3CCOCC3)cc2)sc2ccccc21	2.4
CC(=O)C1=NN(c2ccc([N+](=O)[O-])cc2)C2(S1)SC(c1ccc(Br)cc1)(c1ccc(Br)cc1)c1ccccc12 (stereo unspecified)	-0.25
O=C(O)c1ccc2c(c1)C1C=CCC1C(c1ccc(Br)cc1)N2 (stereo unspecified)	-1.35
COc1ccc(C2=N/C(=C/c3ccccc3C(F)(F)F)C(=O)O2)cc1Br	1.31
Cc1ccn(CO)n1	0.07
O=C(CSc1nc2cc(C(=O)NCc3ccco3)ccc2c(=O)n1-c1ccc(F)cc1)c1ccccc1	1
O=C(O)Cn1ncc2c1-c1ccoc1CC2	-1.43
CCc1nc(CN2CCN(c3ccc(C(F)(F)F)cn3)CC2)c(C)[nH]1	-0.675
Cc1cc(C)c(-c2cc(C(F)(F)F)nc(-c3ccccc3)n2)c(=O)[nH]1	-0.54
CCN1CCN(C(c2cccs2)C(C)NC(=O)C(C)C)CC1 (stereo unspecified)	-5.38*
O=C(C/C(=N\Nc1nc(-c2ccccc2)cs1)c1ccccc1)C(F)(F)F	2.65
C=CCn1c(SCC(=O)c2c[nH]c3ccccc23)nnc1-c1cccnc1	0.695
O=[N+]([O-])c1cccc(-c2nc(-c3ccccc3)c(-c3ccc(Oc4ccccc4)cc3)[nH]2)c1	-0.495
O=[N+]([O-])/C=C/c1c(F)cccc1Cl	0.665
O=c1oc2ccc(Cl)cc2c(=O)n1-c1cccc(C(F)(F)F)c1	-0.095
O=C(Nc1ccccc1N1CCCCC1)C1CCCCC1	-0.64
SMILES	Ba CapD inh
Fc1ccccc1C1N(Cc2ccccc2)CCCN1Cc1ccccc1	24.9
CCOC(=O)c1cc2ccccc2cc1O	-0.5
C/C(CC12CC3CC(CC(C3)C1)C2)=N/O	-0.305
COc1cc(C2C(C(=O)OCC(C)C)=C(C)NC3=C2C(=O)CC(c2cccs2)C3)cc([N+](=O)[O-])c1O (stereo unspecified)	-1.15
CN(C)S(=O)(=O)c1ccc(N(Cc2ccccc2)S(=O)(=O)c2ccc3oc(=O)ccc3c2)cc1	-0.05
CN1CCN(C(c2ccccn2)c2cc(Cl)c3cccnc3c2O)CC1 (stereo unspecified)	-8.05*
Cc1cc(C)c(C=C2C(=O)CCCC2=O)[nH]1	-7.59*
